# From PubChem BioAssay
# Active and inactive are the calls of the source. How the calls were made is not given here.
# Test: inhibition of Brca1/Bard1 split-luciferase complementation, confirmation, counter-screen for Mdm2/MdmX interaction inhibitor project, luminescence, single concentration (AID 504668)
# Settings: Brca1/Bard1 bimolecular luciferase complementation counterscreen, at 8 µM, hits give high values
row,Structure (SMILES),inhibition
1,C=CCc1cccc(/C=N/NC(=O)CNc2ccccc2)c1O,32.9% (active)
2,CC(C)(C)C(=O)NC(=S)NNC(=O)c1ccc(-c2ccccc2)cc1,28.9% (active)
3,Cc1ccc(S(=O)(=O)Nc2cc(-c3nn(C)c(=O)c4ccccc34)ccc2N2CCOCC2)cc1,29.6% (active)
4,COc1ccc(Cl)cc1NC(=O)c1nnn(CC(=O)Nc2ccc(OC)c(OC)c2)c1N,31.7% (active)
5,COc1cccc(/C=N/NC(=O)c2c(C)nc3ccc(Br)cn23)c1O,32.3% (active)
6,O=C(CCCN1C(=O)/C(=C\c2cccc(Br)c2)SC1=S)Nc1cccnc1,24.4% (active)
7,O=C(CCCl)Nc1nc2c(s1)CCc1ccccc1-2,24.6% (active)
8,CCCC(=O)NC(NC(=S)Nc1ccc(N=Nc2ccccc2)cc1)C(Cl)(Cl)Cl (stereo not given),32.4% (active)
9,COc1cc(NS(=O)(=O)c2ccc(N/C=C(\C#N)c3nc4cc(Cl)ccc4o3)cc2)nc(OC)n1,35.2% (active)
10,O=C(Nc1ccc(OC(F)(F)F)cc1)Nc1cccc([N+](=O)[O-])c1,35.8% (active)
11,COc1ccc(Cc2nnc(N/N=C/c3ccc(O)cc3)[nH]c2=O)cc1OC,24.8% (active)
12,CC(=O)NC(c1ccco1)c1ccc2cccnc2c1O (stereo not given),27.7% (active)
13,COc1ccc([C@@H]2[C@@H]3C(=O)N(C(C)(C)C)C(=O)[C@@H]3[C@]3(Cc4ccc(Cl)cc4)C(=O)N(c4ccc(Br)cc4)C(=O)N23)cc1,26.6% (active)
14,CCCCN1/C(=C/c2ccc3ccccc3[n+]2CC)Sc2ccccc21,32.5% (active)
15,C/C(=N\NC(=O)COc1cccc(C)c1)c1ccc2ccccc2c1O,33.6% (active)
16,Cc1ccc(-n2c(C)cc(/C=c3/sc4nc5ccccc5n4c3=O)c2C)cc1,27.7% (active)
17,COc1ccc([C@@H]2[C@@H]3C(=O)N(C(C)(C)C)C(=O)[C@@H]3[C@]3(CC(C)C)C(=O)N(c4ccc(C(F)(F)F)cc4)C(=O)N23)cc1,35% (active)
18,CCCc1c(NC(=O)Nc2ccc(F)cc2)cnn1-c1ccccc1,29.3% (active)
19,COc1cccc(C(NC(C)=O)c2ccc3cccnc3c2O)c1 (stereo not given),29.3% (active)
20,COC(=O)c1cccc(C23CC4(C2)[C@H](CN(Cc2ccc(C(F)(F)F)cc2)[C@@H]4c2ccccc2)C3c2ccc(C(F)(F)F)cc2)c1 (stereo not given in full),23.6% (active)

row,Structure (SMILES),inhibition
1,COc1ccc(NC(=O)c2cc3c(CO)cnc(C)c3oc2=Nc2cccc(F)c2)c(OC)c1,27.9% (active)
2,CCOc1ccc(CN2CCN(CC(O)Cn3c4ccccc4c4ccccc43)CC2)cc1 (stereo not given),35.8% (active)
3,CCN1CCN(CCCNC(=O)c2ccc(/C=C3/Sc4ccccc4N(Cc4ccccc4F)C3=O)cc2)CC1,24.1% (active)
4,O=C(N/N=C/c1cc([N+](=O)[O-])ccc1N1CCNCC1)c1ccc([N+](=O)[O-])cc1,32.1% (active)
5,O=C(/C(N=Nc1cccc([N+](=O)[O-])c1)=C(/O)c1ccc(Br)cc1)C(F)(F)F,24.9% (active)
6,CCC(C)NCC(=O)Nc1ccc(-c2nc3cc(NC(=O)CNC(C)CC)ccc3o2)cc1 (stereo not given),35.6% (active)
7,CCN(CC)CCCN=C1N[C@@H](c2cccc(C(F)(F)F)c2)C(C(=O)OC)=C(C)N1CC,30.4% (active)
8,Cc1cc(NC(=O)/C=C/C(=O)N(c2ccccc2C)C(C(=O)NC2CCCC2)c2ccc(F)cc2)no1 (stereo not given),28.7% (active)
9,N=c1c2c(-c3ccccc3)c(-c3ccccc3)n(Cc3ccco3)c2ncn1Cc1ccccc1,23% (active)
10,CCOc1cccc2sc(NC(=O)CCS(=O)(=O)c3ccccc3)nc12,35.4% (active)
11,CCC(=O)NC(c1cccs1)c1ccc2cccnc2c1O (stereo not given),23.3% (active)
12,Oc1c(C(c2ccccn2)N2CCC(Cc3ccccc3)CC2)cc(Cl)c2cccnc12 (stereo not given),33.2% (active)
13,CCc1ccc(C(O)(CC(C)C)C(CN2CCOCC2)c2ccccc2)cc1 (stereo not given),27.2% (active)
14,O=C(Nc1nc(-c2ccccn2)cs1)c1cc(Cl)ccc1[N+](=O)[O-],32.3% (active)
15,O=C(NC(Cc1c[nH]c2ccccc12)C(=O)Nc1ccc(F)c([N+](=O)[O-])c1)c1cccs1 (stereo not given),24.8% (active)
16,O=c1cc(CSc2ccc(Cl)cc2)nc(-c2ccccn2)[nH]1,30.5% (active)
17,COc1ccc(O)c(/C=N/NC(=O)c2ccc(CSc3nc(C)cc(C)n3)cc2)c1,30.7% (active)
18,O=C(CN1C(=O)/C(=C/c2ccccc2)SC1=S)N1CCN(CCc2ccccn2)CC1,24.3% (active)
19,Cc1nc(SCc2nc3cc(Cl)c(F)cc3[nH]2)c2oc3ccccc3c2n1,31.6% (active)
20,C/C(=N\NC(=O)c1nnn(-c2nonc2N)c1CN1CCc2ccccc21)c1ccccc1O,31.1% (active)
